Compounds with a hit are over-represented: about 12% of the library has one in this group of screens.
JMJD2A Tudor inh: inhibitors of human JMJD2A Tudor domain. O75164. 390,000 tested, 4.4% active. Potency, µM (titrated, usually from 114 µM), without a hit: at the top dose activity change, negative = inhibition, actives largely listed as inhibitors. AlphaScreen JMJD2A-Tudor / H3K4me3 peptide binding. AID 504339; note: potency is the fitted concentration of half-maximal effect; % is set by controls: 0 for no effect and ±100 for the full control effect; nearly all actives have a fitted effect of over 50% in size
BAZ2B block: inhibitors of human BAZ2B bromodomain. AID 504333. AlphaScreen BAZ2B-H3K14Ac peptide displacement. 360,000 tested, 4.4% active. Q9UIF8. Potency, µM (titrated, usually from 114 µM), for inactives: at the top dose activity change, negative = inhibition, most hits filed as inhibitors; note: potency is the fitted concentration of half-maximal effect; % is set by controls: 0 for no effect and ±100 for the full control effect; nearly all actives have a fitted effect of over 60% in size
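Compounds, titrated to a top concentration of 110 uM, were incubated 30 min at room temperature with preformed BAZ2B/acetyl-K14 H3 peptide complex (50 nM each). Proximity signal was measured by AlphaScreen after 20 min with beads.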
G9a inh: G9a (human) methyltransferase inhibition | Q96KQ7 | G9a H3K9 monomethylation, AlphaScreen, 2 h | Potency, µM (doses to about 102 µM), for the others: top-dose activity, negative = inhibition, most hits filed as inhibitors | 350,000 tested, 8.8% active | AID 504332; note: potency is the fitted concentration of half-maximal effect; % is set by controls: 0 for no effect and ±100 for the full control effect; nearly all actives have a fitted effect of over 75% in size
Target sequence (Q96KQ7 913-1193 limits assumed): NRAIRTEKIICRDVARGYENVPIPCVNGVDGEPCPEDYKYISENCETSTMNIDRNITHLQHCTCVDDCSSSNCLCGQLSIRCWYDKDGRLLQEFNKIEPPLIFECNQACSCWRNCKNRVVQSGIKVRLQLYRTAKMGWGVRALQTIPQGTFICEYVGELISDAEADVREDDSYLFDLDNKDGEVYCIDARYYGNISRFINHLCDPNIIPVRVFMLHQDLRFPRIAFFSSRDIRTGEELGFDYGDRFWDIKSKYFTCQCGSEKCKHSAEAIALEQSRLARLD
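Step 1: enzyme (final 20 nM) with compound, 15 min RT. Step 2: substrate peptide 500 nM and SAM 20 uM, 2 h RT. Step 3: anti-H3K9me1 antibody and AlphaScreen beads, 10 min, then plate read.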
PI5P4K alpha inh: blocks human PI5P4K alpha kinase activity; 330,000 tested, 1.2% active; max response, %; PI5P4Kalpha enzyme, ADP-Glo luminescence, 60 min; active compounds read low; P48426; active = max response of -50% or lower; inconclusive = between -30% and -50%; inactive = -30% or higher; note: value at the top dose of about 77 µM; % is set by controls: 0 for no effect and ±100 for the full control effect
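PI5P4Kalpha ADP-Glo assay; 5 microM ATP final; 60 min RT reaction; HEPES pH 7.4/EGTA/CHAPS, 5% DMSO; controls lacking substrate or enzyme; luminescent end-point.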
HP1b chromo inh: HP1-beta chromodomain-methylated histone interaction inhibition; P83916; Potency, µM (doses to about 114 µM), inactives show at the top dose activity change, negative = inhibition, most hits filed as inhibitors; AlphaScreen HP1-beta / biotin-H3K9me3 peptide binding; 390,000 tested, 0.56% active; note: potency is the fitted concentration of half-maximal effect; nearly all actives have a fitted effect of over 70% in size
Target sequence (P83916 whole entry, looked up): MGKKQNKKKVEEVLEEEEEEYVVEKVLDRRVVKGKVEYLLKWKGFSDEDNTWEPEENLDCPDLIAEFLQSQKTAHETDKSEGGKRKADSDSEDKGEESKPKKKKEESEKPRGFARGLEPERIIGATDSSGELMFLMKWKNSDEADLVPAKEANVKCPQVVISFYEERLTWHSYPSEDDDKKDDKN
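AlphaScreen: HP1-beta (50 nM) preformed 30 min with biotin-H3(1-18)K9me3 peptide (50 nM) in PBS pH 7.4, 0.01% Tween-20. Compound added for 30 min at RT, then streptavidin donor/nickel chelate acceptor beads (10 ug/mL) for 30 min.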
PLK1 PBD block: blocks phosphopeptide binding to human PLK1 polo-box domain | AID 720504 | 360,000 tested, 2.8% active | Potency, µM, inactives show max response, negative = inhibition, actives largely listed as inhibitors | P53350 | Plk1 PBD binding of FITC phosphopeptide, fluorescence polarization; note: potency is the fitted concentration of half-maximal effect; series mostly up to about 57 µM; % is set by controls: 0 for no effect and ±100 for the full control effect; nearly all actives have a fitted effect of over 65% in size
Starred values were filed as active, the others as inactive; ? = inconclusive; / = not tested or not shown; ! = a repeat was not active; [ ] = remark or other dose. Unless noted, calls come from the whole dose curve; as a rule, active = well fitted curve in the direction sought with a large enough effect; inconclusive = small, poorly fitted or top-dose-only effect, or another doubt; inactive = no such curve, though single readings can be large; an effect the other way counts as inactive or inconclusive.

SMILES	JMJD2A Tudor inh	BAZ2B block	G9a inh	PI5P4K alpha inh	HP1b chromo inh	PLK1 PBD block
CC1C(c2ccc3c(c2)OCO3)c2cc3c(cc2OC1N1CCOCC1)OCO3 (centres undefined)	17.8µM*	/	/	7.0	?	-3.9%
CN(C)CCCN(C(=O)c1ccc(S(=O)(=O)N2CCCCC2)cc1)c1nc2cc3c(cc2s1)OCO3	?	?	50.1µM*	-2.0	?	-7.1%
COc1ccc(N2CCN(CC(=O)Nc3ccccc3C(=O)NC(C)c3ccccc3)CC2)cc1 (centres undefined)	/	/	/	-2.6	/	1.6%
CC1CCCC(N2CCN(C(=O)c3ccc([N+](=O)[O-])cc3)CC2)C1 (centres undefined)	22.4µM*	56.2µM*	22.4µM*	-1.1	?	-9.6%
CCn1c(=O)n(-c2ccc(C)c(F)c2)c(=O)c2sc3ccccc3c21	-19.5%	-3.0%	-6.8%[59 µM]	/	18.7%	/
CCN(CC)CCNC(=O)CN1C(=O)CSc2ccc(S(=O)(=O)N3CCOCC3)cc21	-23.5%	-0.4%	6.0%[59 µM]	-1.3	1.0%	-1.3%
CC(C)CC(=O)NC(=S)Nc1cccc2nsnc12	-13.4%	-11.6%	35.5µM*	3.1	41.4%	-3.6%
COc1ccccc1-n1cc(-c2ccc(Br)cc2)[nH]c1=S	?	2.3%	-1.3%	-5.8	-20.3%	-3.3%
Cc1c(Cl)cccc1NC(=O)Nc1nnc(N(C)C2CCCCC2)s1	-21.9%	?	-31.8%[59 µM]	/	22.6%	/
CCOc1ccc(C(c2nnnn2Cc2ccccc2)N2CCN(C(=O)c3ccco3)CC2)cc1 (centres undefined)	-29.7%	/	/	-7.3	7.0%	-7.2%
COC(=O)c1sccc1S(=O)(=O)N(CC(=O)NCc1ccc(C)cc1)c1ccccc1	-16.3%	-9.8%	12.0%[59 µM]	/	-18.4%	/
CN(C)CCCN(C(=O)c1cc2cc([N+](=O)[O-])ccc2s1)c1nc2cc3c(cc2s1)OCCO3	?	?	20µM*	-69.4*	-33.4%	-6.0%
Cc1cc([N+](=O)[O-])c(C)cc1-c1ccc(/C=N/n2cnnc2)o1	-27.8%	-23.3%	?	-10.3	2.6%	-9.6%
Cc1ccc(C2C(C(=O)O)c3ccccc3C(=O)N2C)c(C)c1 (centres undefined)	-3.4%	-0.7%	0.6%	5.1	3.7%	-0.9%
Cc1cc(C(=O)CN2C(=O)NC(CC(C)C)C2=O)c(C)n1-c1ccccc1F (centres undefined)	-10.1%[57.1 µM]	?	50.1µM*	-1.9	38.1%	-0.6%
O=C(CC1SC(=O)N(c2ccccc2)C1=O)Nc1ccccc1 (centres undefined)	-34.3%	-36.1%	?	/	-4.4%	10.6µM*
Cc1c(C(=O)Nc2ccc(-c3nnc4n3CCCCC4)cc2)oc2c1ccc1ccccc12	?	-31.9%	50.1µM*	-5.4	-8.8%	0.5%
N#Cc1c(Cl)c(Cl)c2nnc(-c3ccc(Br)cc3)n2c1Cl	/	56.2µM*	12.6µM*	/	/	/
COc1ccc2nc(N3C(=O)/C(=C/c4ccccc4)NC3=S)sc2c1	?	-10.1%	12.6%[59 µM]	-62.8*	10.2%	-14.4%
COc1ccc(OC(=O)N(C)C[C@@H]2OCc3cn(nn3)CCCC(=O)N([C@@H](C)CO)C[C@H]2C)cc1	/	/	/	1.5	/	-2.2%
N#Cc1cc2ccccc2nc1SCc1ccccn1	0.0%	26.9%	35.5µM*	/	50.2%	-12.8%
O=C(N/N=C\c1ccccn1)c1ccccc1O	?	-1.1%	42.7%	-1.5	31.5%	-10.5%
C[C@H](NC(=O)c1nc[nH]c1C(=O)NCC(=O)OCc1ccccc1)C(=O)OCc1ccccc1	-31.4%	14.0%	/	1.0	32.0%	-6.8%
COc1cc(C(=O)N(C(C)C)C2CCCCC2)cc(OC)c1OC	/	/	/	1.1	/	-0.7%
O=C1CC(c2nnc(Cc3ccccc3Cl)o2)CN1c1ccccc1 (centres undefined)	8.6%	-3.4%	-39.7%[59 µM]	/	4.5%	/
SMILES	JMJD2A Tudor inh	BAZ2B block	G9a inh	PI5P4K alpha inh	HP1b chromo inh	PLK1 PBD block
CC(=O)Nc1ccc(CN2CCN(c3cccc(C(F)(F)F)c3)CC2)cc1	2.51µM*	50.1µM*	?	/	-49.9%	-2.7%
CSc1nnc(NC(=O)c2nc(S(=O)(=O)Cc3ccccc3F)ncc2Cl)s1	22.4µM*	-11.4%	28.2µM*	-22.1	16.5%[57 µM]	?
Oc1cccc(C=NCc2ccccc2)c1O	-25.2%	?	?	-58.4*	-13.9%	-17.6%
Cn1nc(C(C)(C)C)c([N+](=O)[O-])c1C(=O)NCCO	50.1µM*	10.1%	0.0%	-12.5	8.2%	23.8µM*
C/C(=N\NS(=O)(=O)c1ccc(Br)cc1)c1ccncc1	-11.0%	-1.6%	0.3%	5.2	22.3%	5.32µM*
Cc1cnc(CNc2ncncc2-c2c(C)noc2C)cn1	/	/	-41.5%[0.501 µM]	/	/	/
O=C(COC(=O)c1ccccn1)Nc1nc(-c2ccccc2)cs1	79.4µM*	50.1µM*	-72.0%	-18.6	-13.9%	-18.9%
Cc1ccccc1-n1c(=S)[nH]c2nc3c(cc2c1=O)CCCC3	-16.0%	-17.0%	20.3%	8.8	46.2%	-0.7%
COc1cc(CNCc2ccc(C)cc2)cc(OC)c1OC	20µM*	70.8µM*	28.2µM*	-1.3	?	-9.5%
N#CC1=C(N)Oc2n[nH]c(-c3cccs3)c2C1c1cccnc1 (centres undefined)	-8.6%	-11.1%	?	-50.1*	39.7%	-8.7%
C/C(=N\NS(=O)(=O)c1c(C)cc(C)cc1C)c1ccncc1	-3.8%	-4.0%	8.91µM*	-1.9	89.7%	-17.4%
CCc1ccc(-c2cn3c(n2)SCC3)cc1	-23.9%	?	44.7µM*	-3.3	-1.1%	?
CN(C)c1nc(C=C(C#N)C#N)c(Cl)n1-c1ccc(F)cc1	-18.2%	-22.4%	?	2.3	15.7%	15µM*

Assay outcomes from PubChem.
